In PubChem BioAssay (NCATS):
“And” between values parts separate entries of the source, which are not always exact repeats. Equal values may be shown once. Inconclusive results are not listed. More than one record can exist for a structure, and the calls need not agree. The source made the active and inactive calls. Unless noted, calls follow the shape of the dose curve; as a rule, active = well fitted curve in either direction with a large enough effect (not every such curve was filed as active); inconclusive = small, poorly fitted or top-dose-only effect, or another doubt; inactive = flat fitted curve, though single readings scatter.

Experiments:
[1] = AP1 Signaling Pathway (AID 357); settings: ME-180 (cervical carcinoma) AP-1-bla reporter, EGF-induced, beta-lactamase ratio, 5 h; also: % is scaled to controls: 0 for no effect and ±100 for the full control effect
How it was run: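 AP-1-bla ME-180 cells with beta-lactamase reporter under AP-1 response element, stimulated with EC50 EGF; compounds titrated, 5 hours at 37 degrees Celsius. CCF4 read at 460/530 nm ratio; positive and negative modulators judged by AC50.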

[2] = target: Cytochrome P450 1A2 (Homo sapiens) (UniProt P05177); test: p450-cyp1a2 (AID 410; calls by dose curve; also: potency is read from the fitted curve at half-maximal effect;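 as to activity change, negative = inhibition: -100% = full effect of reference inhibitor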); settings: recombinant CYP1A2, luciferin-ME demethylation, luminescence; series mostly up to 25.6 µM
How it was run: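 Read-out is luminescence from luciferin produced by CYP1A2 demethylation of Luciferin-ME (100uM, at Km). Detection reagent stopped the 60 min NADPH-dependent reaction; signals were normalized to 57 uM furafylline.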

[3] = NFAT Signaling Pathway (AID 444); settings: Jurkat NFAT-bla M1, carbachol, beta-lactamase ratio, 5 h;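 also: carbachol stimulus at about its EC50 of 1 µM final; % is scaled to controls: 0 for no effect and ±100 for the full control effect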
How it was run: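 Jurkat cells with NFAT-driven β-lactamase reporter and co-expressed M1 receptor, stimulated with carbachol (final 1 uM, ~EC50), compound titration, 5 h at 37 °C. CCF4 loaded 1 h at RT; 460/530 nm ratio gave %activity and AC50.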

Cytochrome P450 1A2 (Homo sapiens), sequence (P05177 whole entry, looked up): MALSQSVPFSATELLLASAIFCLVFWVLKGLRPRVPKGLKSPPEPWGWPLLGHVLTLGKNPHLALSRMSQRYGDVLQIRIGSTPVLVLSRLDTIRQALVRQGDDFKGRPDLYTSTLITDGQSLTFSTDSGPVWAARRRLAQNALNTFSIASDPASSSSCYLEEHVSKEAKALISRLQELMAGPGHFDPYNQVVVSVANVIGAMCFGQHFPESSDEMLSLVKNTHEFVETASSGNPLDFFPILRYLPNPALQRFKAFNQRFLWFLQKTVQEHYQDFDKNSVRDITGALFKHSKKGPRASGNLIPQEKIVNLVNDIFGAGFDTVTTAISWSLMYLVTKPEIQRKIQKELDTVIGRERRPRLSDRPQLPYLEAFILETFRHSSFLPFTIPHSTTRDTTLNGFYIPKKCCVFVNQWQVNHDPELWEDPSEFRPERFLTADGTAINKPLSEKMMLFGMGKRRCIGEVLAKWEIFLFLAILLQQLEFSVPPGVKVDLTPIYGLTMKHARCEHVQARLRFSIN

Question: With `CNCCC(Oc1ccc(C(F)(F)F)cc1)c1ccccc1` (configuration not stated) as the compound, how does the activity change, negative = inhibition ([1]; at 17.2 µM (top of the series)) read?
Answer: 21.9% (inactive)

Question: Which activity change, negative = inhibition ([1]; at 17.2 µM (top of the series)) does the source give for `CCCCN(CCCC)CCCOC(=O)c1ccc(N)cc1` here?
Answer: -6.24% (inactive) and -3.31% (inactive)

Question: And the Potency [2]?
Answer: 10 µM (active)

Question: Which activity change, negative = inhibition ([1]; at 17.2 µM (top of the series)) does the source give for `CCCc1c(OCCCCc2nn[nH]n2)ccc(C(C)=O)c1O` here?
Answer: -20.5% (inactive)

Question: With `c1ccc(CN(CC2=NCCN2)c2ccccc2)cc1` as the compound, how does the activity change, negative = inhibition ([1]; at 17.2 µM (top of the series)) read?
Answer: 6.18% (inactive) and 2.47% (inactive) and 4.31% (inactive)

Question: What about the Potency [2] of the same compound?
Answer: inactive

Question: Which activity change, negative = inhibition ([1]; at 17.2 µM (top of the series)) does the source give for `CC(=O)OCC(=O)[C@@]1(O)CC[C@H]2[C@@H]3CCC4=CC(=O)CC[C@]4(C)[C@H]3C(=O)C[C@@]21C` here?
Answer: 0.362% (inactive)

Question: With `CCCCN1CCCC[C@H]1C(=O)Nc1c(C)cccc1C` as the compound, how does the activity change, negative = inhibition ([1]; at 17.2 µM (top of the series)) read?
Answer: 0.542% (inactive)

Question: And the Potency [2]?
Answer: 5.01 µM (active)

Question: What about the activity change, negative = inhibition ([3]; at 17.2 µM (top of the series)) of the same compound?
Answer: 3.05% (inactive)

Question: Which activity change, negative = inhibition ([1]; at 17.2 µM (top of the series)) does the source give for `CC1=C(/C=C/C(C)=C/C=C/C(C)=C/C(=O)O)C(C)(C)CCC1` here?
Answer: -14.6% (inactive)

Question: For `CCN(CC)CCNC(=O)c1cc(Cl)c(N)cc1OC`, which activity change, negative = inhibition ([1]; at 17.2 µM (top of the series)) is on record?
Answer: 0.248% (inactive) and 1.7% (inactive)

Question: What about the activity change, negative = inhibition ([1]; at 38 µM (top of the series)) of the same compound?
Answer: 17% (inactive)

Question: What about the Potency [2] of the same compound?
Answer: 15.8 µM (active)

Question: And the activity change, negative = inhibition ([3]; at 17.2 µM (top of the series))?
Answer: -0.325% (inactive) and -6.2% (inactive)

Question: What about the activity change, negative = inhibition ([3]; at 38 µM (top of the series)) of the same compound?
Answer: 4.1% (inactive)

Question: Which results are given for `CC(C)NC[C@H](O)c1ccc(O)c(O)c1`?
Answer: activity change, negative = inhibition ([1]; at 17.2 µM (top of the series)): 3.55% (inactive) and -12.3% (inactive); activity change, negative = inhibition ([1]; at 38 µM (top of the series)): -3.34% (inactive) [middle of 4 runs]; activity change, negative = inhibition ([3]; at 17.2 µM (top of the series)): -6.44% (inactive) and -3.44% (inactive)

Question: Which results are given for `CNCCCC1c2ccccc2C=Cc2ccccc21`?
Answer: activity change, negative = inhibition ([1]; at 17.2 µM (top of the series)): -3.44% (inactive) and 2.28% (inactive); Potency [2]: inactive; activity change, negative = inhibition ([3]; at 17.2 µM (top of the series)): -94% (active)

Question: Which activity change, negative = inhibition ([1]; at 17.2 µM (top of the series)) does the source give for `NS(=O)(=O)c1cc2c(cc1Cl)NC(CSCc1ccccc1)=NS2(=O)=O` here?
Answer: -6.04% (inactive) and -5.71% (inactive)

Question: And the Potency [2]?
Answer: inactive

Question: And the activity change, negative = inhibition ([3]; at 17.2 µM (top of the series))?
Answer: -9.25% (inactive) and 1.09% (inactive)

Question: What does the source list for `Cc1cc(N)c2ccccc2[n+]1CCCCCCCCCC[n+]1c(C)cc(N)c2ccccc21`?
Answer: activity change, negative = inhibition ([1]; at 17.2 µM (top of the series)): -20.8% (inactive); Potency [2]: inactive and 10 µM (active) and 15.8 µM (active); activity change, negative = inhibition ([3]; at 38 µM (top of the series)): -78.7% (active)

Question: What does the source list for `CCn1cc(C(=O)O)c(=O)c2cnc(N3CCNCC3)nc21`?
Answer: activity change, negative = inhibition ([1]; at 17.2 µM (top of the series)): 8.66% (inactive) and 0.464% (inactive); Potency [2]: inactive; activity change, negative = inhibition ([3]; at 17.2 µM (top of the series)): -4.81% (inactive)

Question: For `CC(COc1ccccc1)NC(C)C(O)c1ccc(O)cc1` (configuration not stated), which activity change, negative = inhibition ([1]; at 17.2 µM (top of the series)) is on record?
Answer: 9.92% (inactive)

Question: What does the source list for `CC(C)C(=O)c1c(C(C)C)nn2ccccc12`?
Answer: activity change, negative = inhibition ([1]; at 38 µM (top of the series)): -2.6% (inactive); Potency [2]: 1.26 µM (active) and 631 nM (active); activity change, negative = inhibition ([3]; at 38 µM (top of the series)): -1.94% (inactive)

Question: What does the source list for `Cc1cc2c(cc1S(N)(=O)=O)S(=O)(=O)CCC2`?
Answer: activity change, negative = inhibition ([1]; at 17.2 µM (top of the series)): 4.34% (inactive); Potency [2]: inactive; activity change, negative = inhibition ([3]; at 17.2 µM (top of the series)): 1.69% (inactive)

Question: Which activity change, negative = inhibition ([1]; at 17.2 µM (top of the series)) does the source give for `CC1=C(CC(=O)O)c2cc(F)ccc2/C1=C\c1ccc(S(C)=O)cc1` (configuration not stated) here?
Answer: 6.13% (inactive)

Question: What about the activity change, negative = inhibition ([1]; at 38 µM (top of the series)) of the same compound?
Answer: -0.0105% (inactive)

Question: And the Potency [2]?
Answer: 12.6 µM (active) and 3.98 µM (active)

Question: And the activity change, negative = inhibition ([3]; at 38 µM (top of the series))?
Answer: 2.92% (inactive)
